The list is not random: actives were taken first. Their share in the collection is about 1.8%.
Myeloid diff 2 – myeloid differentiation induction; AID 624256; 360,000 compounds, 1% hits; ER-HoxA9 myeloid progenitors, lysozyme-GFP differentiation, flow cytometry; calls only at 10 µM;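 active = normalized GFP-positive differentiation at or above the plate's own cutoff, the solvent-only control mean plus 3 SD; inconclusive = no clear call, values can overlap the other calls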;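 also: cells exposed to compound for four days before flow analysis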
AGP1 TOR yeast – alters AGP1-GFP fluorescence in TOR pathway yeast screen. S. cerevisiae AGP1-GFP multiplex flow cytometry, 3 h; GFP as percent of DMSO wells. GFP response vs DMSO, % at 10 µM. 320,000 compounds, 0.02% hits. AID 2066;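 active = GFP response relative to DMSO above a set limit, near screen average plus 3 SD, cut at about 150% in these data; inconclusive = fewer than 70 cells counted for the yeast strain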;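 also: median GFP channel fluorescence of the gated AGP1 strain per well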
RPL19A-GFP yeast – modulators of TOR pathway RPL19A-GFP in S. cerevisiae. 330,000 compounds, 0.3% hits. S. cerevisiae RPL19A-GFP strain, flow cytometry, 3 h; hits give low values. AID 2025. percent response vs DMSO, % at 10 µM;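 active = percent response vs DMSO below 50%; inconclusive = fewer than 70 events counted for the yeast strain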;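 also: median channel GFP fluorescence of the barcoded RPL19A-GFP strain; ratio of sample median GFP to plate DMSO average so 100% = DMSO; lower means less RPL19A-GFP as with rapamycin TOR inhibition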
CIT2-GFP yeast – yeast TOR pathway CIT2-GFP modulation. S. cerevisiae CIT2-GFP strain, flow cytometry, 3 h; 100 means same as DMSO wells. GFP response vs DMSO, % at 10 µM. 320,000 compounds, 0.065% hits. AID 2029;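 active = GFP response relative to DMSO above a set limit, near the screen mean plus 3 SD, cut at about 150% in these data; inconclusive = Fewer than 70 cells measured for a yeast strain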;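 also: ratio of well median GFP fluorescence to mean of DMSO wells on the plate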
LAP4 TOR yeast – modulators of TOR pathway LAP4-GFP in S. cerevisiae | S. cerevisiae LAP4-GFP multiplex, flow cytometry GFP, 3 h; median GFP as percent of DMSO wells | GFP response vs DMSO, % at 10 µM | 320,000 compounds, 0.34% hits;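 active = GFP response vs DMSO above a set limit, about the screen mean plus 3 SD, cut at about 150% in these data; inconclusive = under 70 cell events counted for the yeast strain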
MEP2-GFP yeast – yeast TOR pathway MEP2-GFP modulation | 330,000 compounds, 0.51% hits | S. cerevisiae MEP2-GFP strain, flow cytometry GFP, 3 h; 100% = DMSO control level | GFP response vs DMSO, % at 10 µM;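 active = GFP response versus DMSO above a set limit, roughly screen mean plus 3 SD, cut at about 180% in these data; inconclusive = fewer than 70 cells counted for a yeast strain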;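 also: median GFP fluorescence of the barcode-gated MEP2-GFP cells per well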
Starred values were filed as active, the others as inactive; i = inactive; ? = inconclusive; · = no result given; + = active, no number; [ ] = dose if it differs, or a comment.

SMILES	Myeloid diff 2	AGP1 TOR yeast	RPL19A-GFP yeast	CIT2-GFP yeast	LAP4 TOR yeast	MEP2-GFP yeast
CC(C)Oc1ccc(S(=O)(=O)N2CCOCC2)cc1NC(=O)CSC(=S)N1CCCC1	+	·	·	·	·	·
CCCCOCCCn1c(-c2ccco2)nc2nc3ccccc3nc21	+	91	92	92	91	97
COc1ccc(-n2nnnc2SCC(=O)c2ccc(O)c(O)c2)cc1	i	?	12*[may fluoresce violet]	?	?	276*[may fluoresce violet]
COC(=O)/C=C1/S/C(=N/NC(=O)c2ccccc2OC)NC1=O	+	98	96	100	98	103
O=C(CC1SC(N2CCCCC2)=NC1=O)Nc1ccc(C(=O)NCCc2ccc(F)cc2)cc1 (configuration not stated)	+	108	97	96	106	102
CCC(C)n1c(NC(=O)c2ccccc2)c(C#N)c2nc3ccccc3nc21 (configuration not stated)	+	96	99	91	98	128
O=C(CNC(=S)N(Cc1ccccc1)Cc1cccs1)NCc1ccc(F)cc1	i	·	·	·	·	·
CC(C)CN1CCN(C(=O)COC(=O)c2ccc(S(C)(=O)=O)c([N+](=O)[O-])c2)CC1	+	·	·	·	·	·
COc1cc(/C=C2/CC/C(=C/c3ccc(O)c(OC)c3)C2=O)ccc1O	+	99	97	104	123	114
C#CC(CC)(CC)NC(=O)Nc1ccccc1C(=O)OC	i	105	101	101	104	99
C#CCOCCOCCOCCNc1nc(N2CCN(C(=O)CCCCCCCCCCNC(=O)[C@H](CCCCN)n3cc(C[C@@H](C)CC)nn3)CC2)nc(N2CCN(C(=O)CCCCCCCCCCNC(=O)[C@H](CCCCN)n3cc(C[C@@H](C)CC)nn3)CC2)n1	+	92	69	87	216*	105
O=C(Nc1ccccc1NS(=O)(=O)c1ccc(F)cc1)C1CCC1	i	102	99	101	98	100
CCCCn1cc(S(=O)(=O)c2ccccc2)c(=O)c2cc(C)ccc21	i	?	40*[may fluoresce violet]	?	114	258*[may fluoresce violet]
CCOC(=O)N1CCN(C(=O)CSc2nc3c(cnn3-c3ccccc3)c(=O)[nH]2)CC1	i	106	99	118	111	98
[O-][n+]1onc2c1CCC1N(O)C(c3ccccc3)CC21O (configuration not stated)	i	104	100	98	103	103
CC(=O)c1sc(Nc2ccc3c(c2)OCO3)nc1C	i	·	·	·	·	·
O=C(c1cccc(Br)c1)c1coc2ccc(O)cc12	i	82	93	80	110	88
CCCNCc1cc(OC)c(OCCC)cc1Cl	+	105	98	107	93	101
CCc1nnc(NC(=O)CSc2nnc3scc(-c4ccc(C)cc4)n23)s1	i	97	99	97	99	102
O=c1[nH]ncn1-c1ccccc1C(F)(F)F	i	105	103	104	91	103
CCN(c1ccccc1)S(=O)(=O)c1cc(C(=O)Nc2ccc(F)c(F)c2)ccc1F	+	97	101	95	101	95
CCOc1ccccc1C(=O)OCC(=O)NCCc1ccc(OC)cc1	i	107	107	98	109	108
O=C1c2cccc3cccc(c23)C(=O)N1OS(=O)(=O)c1ccccc1	i	·	50	?	94	263*[may fluoresce violet]
O=CNc1cc(-c2ccsc2)cn2c(-c3ccccc3)cnc12	i	·	·	·	·	·
COC(=O)C1C2C=CC3(CN(C4CCCC4)C(=O)C13)O2 (configuration not stated)	i	98	102	·	88	98
SMILES	Myeloid diff 2	AGP1 TOR yeast	RPL19A-GFP yeast	CIT2-GFP yeast	LAP4 TOR yeast	MEP2-GFP yeast
Cc1cc(NC(=O)CC#N)n(-c2nc3ccccc3[nH]2)n1	i	97	99	108	106	101
CCNC(=O)C[C@@H]1CC[C@@H]2NC[C@@H](O)COC[C@H]2O1	i	·	·	·	·	·
Cc1nnc(NC(=O)c2nc(S(=O)(=O)Cc3ccccc3)ncc2Cl)s1	i	113	102	112	168*	111
CC1CC(C)CN(CCCNC(=O)C2CCCN(c3ncnc4c3nc3n4CCCCC3)C2)C1 (configuration not stated)	i	107	101	108	103	110
CN1c2ccsc2/C(=N/Nc2ccc(F)cc2)CS1(=O)=O	·	103	95	95	151*	98
O=[N+]([O-])/C=C/c1c(OCc2ccccc2)ccc2ccccc12	i	88	92	81	181*	92
C=CCc1cccc2ccc(=O)oc12	+	102	103	101	95	90
COC(=O)c1ccn(CC(=O)NC2CCCCC2)n1	+	98	103	102	86	110
COc1ccccc1NC(=O)CSc1nnc(-c2ccccn2)n1Cc1ccco1	i	102	98	97	102	108
Cn1ccc(NC(=O)c2ccc(Cl)cc2)n1	i	+[may fluoresce green]	i	+[may fluoresce green]	+[may fluoresce green]	+[may fluoresce green]
Cc1ccccc1NC(=O)COC(=O)c1ccc(S(=O)(=O)N2CCCC2)cc1	+	93	93	90	97	100
O=C(Nc1nncs1)c1c(F)c(F)c(F)c(F)c1F	i	100	98	95	118	94
CCc1nn2c(N3CCOCC3)cc(C)nc2c1-c1ccccc1	i	97	102	101	85	106
CCOC(=O)c1c(NC(=O)COc2cccc3c2CCN(C)C3=O)sc2c1CCC2	+	111	114	114	112	145
Cc1cc(C)cc(NC(=O)CCC(=O)Nc2nnc(C(C)C)s2)c1	+	114	105	107	114	112
Cc1cc(Br)ccc1SCC(=O)OCC(=O)c1c(N)n(C)c(=O)n(C)c1=O	+	100	116	112	107	109
COCCCn1c(=NC(=O)c2ccccc2)c(C#N)cc2c(=O)n3cccc(C)c3nc21	i	78	91	106	95	113
CCOc1nnc(C)c2c(C)n(-c3cccc(OC)c3)nc12	i	35	56	113	94	317*
CCOc1ncccc1C(=O)NC(C)CCc1ccccc1 (configuration not stated)	+	96	99	96	90	101
COc1cc(S(=O)(=O)NCCOC23CC4CC(CC(C4)C2)C3)c(OC)cc1Cl	i	95	102	104	97	103
Cc1ccc(C(=O)CCS(=O)(=O)c2ccc(Br)cc2)cc1	i	119	93	159*[may fluoresce green]	104	106
COc1ccc(OC)c(NC(=O)C2(C)CCN2Cc2cccc(OC)c2OC)c1 (configuration not stated)	i	·	·	·	·	·

Source: PubChem BioAssay (NMMLSC)
